Laboratory results taken from PubChem BioAssay (NCI).
This is part of a sample that, as a whole, favours compounds with a hit. Of some 83,000 tested, about 20% had one in any assay.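 A percent growth of 40 corresponds to 60% growth inhibition; 0 means no net growth; -100 means all cells died. Active threshold: below 10.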 Unmarked numbers belong to inactive results. Calls of active or inactive are those of the source.

The compounds below were run on OVCAR-4 ovarian (assay: NCI-60 one-dose screen, 48 h (100 = growth as untreated, 0 = no growth, -100 = all killed)). Details: 10 µM unless noted.

SMILES | growth
O=C(O)CC1Cc2ccccc2C1C(=O)O (stereo unspecified) | 113%
Nc1cc2c(cc1Br)[nH]c(=O)c1ccccc12 | 24.8%
CCc1ccc(C(=Nc2ccc(N(C)C(=O)CN3CCN(C)CC3)cc2)c2c(O)[nH]c3ccc(C(=O)OC)cc23)cc1 | -61.3% (active)
O=C1CSC(c2ccccc2Cl)N1c1nnc(-c2ccncc2)o1 (stereo unspecified) | 97.8%

Each compound was assayed on SK-OV-3 ovarian in the same assay as above. Details: 10 µM unless noted.

SMILES | growth
COc1nc(OC)nc(-c2cc(C(=O)c3ccc(Br)cc3)n3cc(C)cc(C)c23)n1 | 53.9%
CC(=O)OCC(=O)[C@@]1(O)[C@H](C)C[C@H]2[C@@H]3C=C(C)C4=Cc5c(cnn5-c5ccc(F)cc5)C[C@]4(C)[C@H]3[C@@H](O)C[C@@]21C | 23.9%
Brc1c(-c2ccncc2)nc2n1CCS2 | 116%
CC(=O)/C(=C\c1c(-c2ccccc2)[nH]c2ccccc12)S(=O)(=O)c1ccccc1 | 19.3%
COc1ccc(/C=N/c2cc(C(C)(C)C)nn2-c2ccccc2)cc1 | 101%
CCC1(CC)C(OC)NC(Br)=C(C#N)C1(C#N)C(N)=O (stereo unspecified) | 114%
COc1ccc(CN2C(=O)/C(=C\C(=O)c3ccc(OCCN4CCCC4)cc3)c3ccccc32)cc1 | 101%
COc1ccc(/C=C2\SC(=O)N(Cc3cc(=O)oc4ccc(OC)cc34)C2=O)cc1 | 96.6%
c1cc(C2CCCCC2)ccc1OCCCCCCN1CCNCC1 | 83.8%
COc1cc(/C=C/C(=O)/C=C(/C=C/c2ccc(OC(C)=O)c(OC)c2)OB(F)F)ccc1OC(C)=O | 94.8%
O=C1/C(=N\c2cc(=O)[nH]n2S(=O)(=O)c2ccccc2)Nc2ccccc21 | 105%
N=C(N)c1ccc(-c2ccc(-c3ccc(Cl)cc3)s2)s1 | -50.9% (active)
COc1cc([C@@H]2c3cc4c(cc3[C@H](O)[C@H]3COC[C@@H]23)OCO4)cc(OC)c1OC | 98.3%
O=Nc1c(-c2c(O)[nH]c3cc(Br)ccc23)[nH]c2ccccc12 | -77.8% (active)
CC(C)(C)C(=O)OCOP(=O)(OCOC(=O)C(C)(C)C)C1CC(O)N(O)C1=O (stereo unspecified) | 52.5%
CC1(C)CC(=O)C2=C(C1)Oc1nc(N)c(C#N)c(N)c1C2c1ccc(F)cc1 (stereo unspecified) | 115%

SMILES | growth
O=C1c2cc([N+](=O)[O-])ccc2-c2cc(Cl)c(NC(=O)C(F)(F)F)cc21 | 111%
COc1ccc(CNCCCN2C(=O)c3ccc4c5c(ccc(c35)C2=O)C(=O)N(CCCNCc2ccc(OC)c(OC)c2OC)C4=O)c(OC)c1OC | -77.4% (active)
O=C(Nc1ccccc1)Nc1ccc(Nc2ncnc3sc4c(c23)CCCC4)cc1 | 99.6%
O=S(=O)(Cc1cccc2c(CS(=O)(=O)c3ccc(Cl)cc3)cccc12)c1ccc(Cl)cc1 | 94.7%
COc1cc(CNC(=O)CCCC/C=C/C(C)C)ccc1OCc1nnc(Nc2ccccc2F)o1 | 48.6%
Nc1nc2c(c3ncncc13)C(c1cccc(C(F)(F)F)c1)Cc1ncncc1-2 (stereo unspecified) | 32.9%
Cn1cnc2nc[nH]c2c1=S | 105%
O=C(O)c1ccc(-c2nn(-c3ccc(C(=O)O)cc3)cc2CNc2ccc(Br)cc2)cc1 | 102%
O=C(N/N=C/c1coc2ccccc2c1=O)c1cc2oc(-c3ccccc3)cc2[nH]1 | 102%
CCC(C)C1NC(=O)C(CC(C)C)NC(=O)C(C)NC(=O)C(C(C)C)NC(=O)C(CCCCN)NC(=O)C(CC(C)C)NC(=O)C(C(C)C)NC(=O)[C@H](C)NC(=O)C(C(C)CC)NC(=O)C(CCCN=C(N)N)NC(=O)C(CCCCN)NC(=O)C(CCCN=C(N)N)NC(=O)C(CCCCN)NC(=O)C([C@H](C)CC)NC(=O)C(CCCCN)NC1=O (stereo partly specified) | 10.4%
C=CCN(C)C | 115%
CCC(CCCN1C(=O)c2ccccc2C1=O)Nc1cc(OC)cc2cccnc12 (stereo unspecified) | 107%
O=c1c(N=Nc2nccs2)c(-c2ccccc2)[nH]n1-c1nc(-c2ccccc2)cs1 | 23.5%
Cc1ccc(C(=O)Nc2ccc(CN3CCN(C)CC3)c(C(F)(F)F)c2)cc1C#Cc1cncc2ncccc12 | -12.6% (active)
CCOC(=O)C1C(=O)C(=O)N(C(C)C)C1C(=O)OCC (stereo unspecified) | 109%
COc1cc2c(cc1OC)C(Cc1cc(OC)c(OC)cc1[N+](=O)[O-])=NCC2 | 89.8%
